A selection: hits, their analogues and other compounds. The true share with any hit is near 2.3%.
M1 antag: blocks human M1 muscarinic receptor; inhibition, % at 3 µM; P11229; CHO-K1 hM1, Fluo-8 calcium fluorescence, ACh EC80 antagonist; hit rate 1.3% among 360,000;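 active = percent inhibition above its own plate's cutoff, namely the mean of that plate's compound wells plus 3 SD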;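 also: peak over basal fluorescence ratio during 140 s after agonist addition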
Target sequence (P11229 whole entry, looked up): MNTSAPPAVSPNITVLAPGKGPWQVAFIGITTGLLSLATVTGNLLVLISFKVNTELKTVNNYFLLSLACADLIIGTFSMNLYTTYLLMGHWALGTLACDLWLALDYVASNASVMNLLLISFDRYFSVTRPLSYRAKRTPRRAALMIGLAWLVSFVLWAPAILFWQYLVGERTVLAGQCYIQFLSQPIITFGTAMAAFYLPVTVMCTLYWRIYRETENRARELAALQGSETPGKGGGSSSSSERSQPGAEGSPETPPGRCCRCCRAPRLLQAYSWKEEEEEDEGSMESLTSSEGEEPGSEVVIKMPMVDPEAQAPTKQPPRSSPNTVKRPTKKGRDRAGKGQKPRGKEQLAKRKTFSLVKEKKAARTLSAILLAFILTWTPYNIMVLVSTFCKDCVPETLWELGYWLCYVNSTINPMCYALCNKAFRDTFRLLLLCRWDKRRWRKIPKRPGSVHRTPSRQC
CHO-K1 Ca ag: counter-screen for M1 agonists: effect in parental CHO-K1 cells | Fluo-8 calcium fluorescence; scaled to maximal ATP response, vehicle zero | activation, % at 3 µM | hit rate 0.48% among 360,000; in the data active = activation above about 15%;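 also: untransfected CHO-K1 host cells lacking M1 receptor as counterscreen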
CHO-K1 Ca antag: nonselective inhibitor or artifact in parental CHO-K1 cells; ATP-induced calcium, Fluo-8 fluorescence; hit rate 0.6% among 360,000; inhibition, % at 3 µM;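 active = inhibition above a per-plate cutoff, the plate's mean sample inhibition plus 3 SD, cut at about 24% in these data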
CHO-K1 Ca PAM: counter-screen for M1 PAMs: effect in parental CHO-K1 cells. ATP EC20, Fluo-8 calcium fluorescence; 0% at ATP EC20, 100% at ATP max. hit rate 0.02% among 360,000. activation, % at 3 µM;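 active = activation above the run cutoff, the mean activation of all test compounds plus 3 SD, cut at about 40% in these data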;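 also: peak over basal fluorescence ratio in a 140 s read after ATP addition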
M1 ag: human M1 muscarinic receptor agonism; P11229; CHO-K1 hM1, Fluo-8 calcium fluorescence, agonist mode; 0% DMSO, 100% acetylcholine EC100; activation, % at 3 µM; hit rate 0.33% among 360,000;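 active = activation above the run's mean compound activation plus 3 SD, cut at about 16% in these data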;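 also: peak over basal fluorescence ratio within a 140 s kinetic read after compound addition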
CHRM1 PAM: positive allosteric modulators of human M1 muscarinic receptor. hit rate 0.088% among 360,000. activation, % at 3 µM. CHO-K1 hM1, Fluo-8 calcium fluorescence, ACh EC20; 0% = ACh EC20, 100% = maximal ACh; in the data active = activation above about 19%, passing the limit was not always enough
Each line names hits and unclear results; the compound was inactive in the other large screens.

Cc1ccc(C(=O)N2CCSC2=S)cc1	CHO-K1 Ca antag 26
COc1ccc(OC)c(-c2c3cc(O)c(=O)cc-3oc3cc(O)c(O)cc23)c1	M1 antag 32.9, CHO-K1 Ca ag 71.5, CHO-K1 Ca antag 32.1, M1 ag 222.5
O=C(CCCC(=O)NNC(=O)Nc1ccccc1)NNC(=O)Nc1ccccc1	CHO-K1 Ca antag 28.4
CC(C)(CNC(=S)NCCc1ccccc1)CNC(=S)NCCc1ccccc1	CHO-K1 Ca antag 28
CCN(CC)CC(O)CN1c2ccccc2Sc2ccccc21 (centres undefined)	M1 antag 51.5
CCN1CCN(CCNC(=O)c2ccc3nc(-c4cccc(C)c4)c(-c4cccc(C)c4)nc3c2)CC1	M1 antag 83
Cc1[nH]c(=S)[nH]c(=O)c1Cc1ccccc1	none
CCNC(=S)N/N=C/c1ccc(OCC(=O)Nc2ccc(OC)cc2)c(OC)c1	M1 antag 38.9
COc1ccc(S(=O)(=O)N(C)c2ccc(C(=O)N3CCC(C(N)=O)CC3)cc2)cc1	none
C=C(C)Cn1c2ccc(NC(=S)NCc3ccccc3F)cc2c(=O)n1C	none
O=C(COC(=O)C1CCC1)Nc1cc(S(=O)(=O)N2CCOCC2)ccc1Cl	none
CC(C)(C)OC(=O)NCCCC[C@H](NC(=O)c1nc[nH]c1C(=O)N[C@@H](CCCCNC(=O)OC(C)(C)C)C(=O)OC(C)(C)C)C(=O)OC(C)(C)C	none
C[C@@H]1CN([C@@H](C)CO)C(=O)c2cc(-c3ccccc3F)cnc2O[C@H]1CN(C)Cc1cccc(F)c1	none
CC(=O)NC(c1ccccc1)c1nc(-c2cncnc2)cs1 (centres undefined)	none
C/C=C(\C)C(=O)NCCN1C2=NC[C@H](C)N2C[C@@H]1Cc1ccc(OC)cc1	none
COc1ccc(S(=O)(=O)NC(=O)C2(C)CCN2C(=O)C2(c3ccccc3)CCCC2)cc1 (centres undefined)	none
CC1CCCC(NC(=O)CSc2ncccn2)C1C (centres undefined)	CHO-K1 Ca antag 27
CCOC(=O)COc1ccc2c(c1)C(=O)CC(C)(c1cccnc1)O2 (centres undefined)	CHO-K1 Ca ag 15.2
Cc1nc2ccc(S(=O)(=O)NCC(=O)Nc3cccc(F)c3)cc2s1	none
CCc1noc(C)c1C(=O)N1CC(C)SC1=Nc1ccc(Cl)cc1 (centres undefined)	none
S=C1NC[C@H](Cc2ccccc2)N1CCCCC1CCCCC1	none
NCCC(=O)N1c2ccccc2Sc2ccc(Cl)cc21	M1 antag 91
CC(C)(C)C(=O)NC(=S)NNC(=O)c1ccc(-c2ccccc2)cc1	M1 antag 102.9, CHO-K1 Ca ag 107.0, CHO-K1 Ca antag 95.1, M1 ag 115.1
O=C(OCCOc1ccc(Cl)cc1)c1cc(S(=O)(=O)N2CCCCC2)ccc1N1CCOCC1	none
Cc1ccccc1/C=N/NC(=O)c1cccnc1	CHRM1 PAM 27.4
CCN(CC)c1ccc(/C=C/C(=O)C2C(=O)C=C(C)OC2=O)cc1 (centres undefined)	M1 antag 56.2, CHO-K1 Ca ag 50.3, CHO-K1 Ca antag 44.1, M1 ag 133.8
COC(=O)C(Cc1ccc(O)cc1)NC(=O)NC12CC3CC(CC(C3)C1)C2 (centres undefined)	none
CCOc1ccc(NC(=S)NC(=O)c2cnn(CC)c2)c([N+](=O)[O-])c1	none
CCc1ccccc1NC(=O)N1CCc2ccccc2C1	CHO-K1 Ca ag 19.2
O=C(COc1ccccc1Cl)Nc1nnc(S(=O)(=O)N2CCCCCC2)s1	none
Cc1cc(C(=O)NN=C2CCCCCCC2)c2ccccc2n1	CHO-K1 Ca antag 41.9
CN(C)c1ccc2c(=O)cc[nH]c2c1	none
CCN(CC)CCNC(=O)c1ccc(NC(=O)c2cc(S(=O)(=O)N3CCCCC3)ccc2C)cc1	M1 antag 93.5
COCCn1nnnc1C(c1cccc(OC)c1OC)N1CCN(C(=O)c2ccco2)CC1 (centres undefined)	none
CC(=O)Oc1cccc2c1C(=O)C1CC=CC(OC(C)=O)C1C2=O (centres undefined)	none
CN(C)CCNc1nc(-c2ccccc2)nnc1C(F)(F)F	CHO-K1 Ca antag 45.6
CC(C)(C)c1cc(Cl)ccc1OCCOCCN1CCCC1	none
CCc1cc2c(=O)n(CCCOC)c(SCC(=O)Nc3oc(C)c4c(C)n[nH]c(=O)c34)nc2s1	none
CC(=O)c1cccc(NC(=O)NC2CC(=O)N(c3ccc4c(c3)OCCO4)C2)c1 (centres undefined)	none
c1ccc(CNc2nc(NCc3ccccc3)c3sccc3n2)cc1	M1 antag 55.7, CHO-K1 Ca ag 27.5, M1 ag 32.0
CCN1C(=O)S/C(=C/c2ccc(Sc3nc4ccccc4[nH]3)o2)C1=O	M1 antag 31
CN1CCN(C(=O)c2cc(=O)c3cc(Cl)cc(Cl)c3o2)CC1	none
O=C(OCc1c(-c2ccccc2)ncc2ccccc12)c1cccs1	none
CC1CCCCN1S(=O)(=O)c1ccc(S(=O)(=O)N2CCN(C)CC2)cc1 (centres undefined)	none
O=C(COC(=O)C1CC2C=CC1C2)Nc1cccc(S(=O)(=O)N2CCCCCC2)c1 (centres undefined)	CHO-K1 Ca ag 16
CCOCCCn1c(=S)[nH]c2cc(C(=O)N3CCC(C(N)=O)CC3)ccc2c1=O	CHO-K1 Ca antag 25
CCOc1ccc(NS(=O)(=O)c2cc3c(cc2C)N(C)CCO3)cc1	none
O=[N+]([O-])c1ccc(-c2cnc(SC(c3ccccc3)c3ccccc3)[nH]2)cc1	M1 antag 26.4
CCN1CCN(c2ccc(NC(=O)c3ccc(C#N)cc3F)cc2Cl)CC1	M1 antag 54
COc1cc(OC)cc(C(=O)NN(CCC#N)C2=NS(=O)(=O)c3ccccc32)c1	none
O=[N+]([O-])c1ccc(-c2ccc(/C=N/Nc3nc(NCc4ccccc4)nc(N4CCOCC4)n3)o2)cc1	M1 antag 26, CHO-K1 Ca ag 18, CHO-K1 Ca antag 24
CCOC(=O)C1(Cc2ccccc2Cl)CCN(C(=O)CCn2ccnc2C)CC1	none
O=[N+]([O-])c1cccc(COc2ccc(CN3CCCC3)cc2)c1	M1 antag 59
CCCCn1c2ccccc2c2nnc(SCCN3CCCCC3)nc21	M1 antag 55
CCCCC(=O)Nc1ccc(C(=O)Nc2nc(CC(=O)OCC)cs2)cc1	CHO-K1 Ca ag 21
